Assay [1] in a line: qHTS assay to identify small molecule antagonists of the glucocorticoid receptor (GR) signaling pathway - cell viability counter screen (AID 720693). Also: nearly all actives have a fitted effect of over 55% in size. Background: In qHTS, concentration-response curves come from the screen itself.
The nature of assay [2]: qHTS assay for identifying genotoxic compounds that show differential cytotoxicity against isogenic chicken DT40 cell lines with known DNA damage response pathways - wild type cell line (AID 743012). Also: nearly all actives have a fitted effect of over 60% in size. Also: potency is read from the fitted curve at half-maximal effect. A digest of the protocol: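 Viability of DNA repair-proficient chicken DT40 cells was assessed by CellTiter-Glo luminescence following 40 h compound exposure at 37 C/5% CO2.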

A short description of assay [3]: qHTS assay to identify small molecule antagonists of the androgen receptor (AR) signaling pathway using the MDA cell line - cell viability counter screen (AID 743041; also: nearly all actives have a fitted effect of over 45% in size). In short, it runs like this: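 Cytotoxicity counter screen: MDA-kb2 AR-luc cells, compound + R1881, 16 h, 37C, 0% CO2; CellTiter-Fluor added at 15.5 h, fluorescence read after 30 min.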
The nature of assay [4]: qHTS assay to identify small molecule antagonists of the androgen receptor (AR) signaling pathway - cell viability counter screen (AID 743033; also: nearly all actives have a fitted effect of over 45% in size).
Assay [5] is described as follows: qHTS assay to identify small molecule antagonists of the thyroid receptor (TR) signaling pathway - cell viability counter screen (AID 743064). Also: nearly all actives have a fitted effect of over 50% in size. Also: potency is read from the fitted curve at half-maximal effect. In short, it runs like this:
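GH3.TRE-Luc cells, 4 h pre-plating; cpd + T3 1 nM final; 37 °C 23.5 h; CellTiter-Fluor 30 min; fluorescence read.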

A short description of assay [6]: qHTS assay for identifying genotoxic compounds that show differential cytotoxicity against isogenic chicken DT40 cell lines with known DNA damage response pathways - Rev3 mutant cell line (AID 743014). Also: nearly all actives have a fitted effect of over 55% in size.
Assay [7] is described as follows: qHTS assay for identifying genotoxic compounds that show differential cytotoxicity against isogenic chicken DT40 cell lines with known DNA damage response pathways - Rad54/Ku70 mutant cell line (AID 743015). Also: nearly all actives have a fitted effect of over 60% in size. Also: potency is read from the fitted curve at half-maximal effect.
Assay [8] concerns the target Androgen receptor (Homo sapiens) (UniProt P10275). Description: qHTS assay to identify small molecule agonists of the androgen receptor (AR) signaling pathway using the MDA cell line (AID 743040; also: nearly all actives have a fitted effect of over 20% in size). A digest of the protocol:
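Luciferase read-out, ONE-Glo, 30 min RT. Cells: MDA-kb2 AR-luc, MMTV promoter with AR and GR response elements. Compound exposure 16 h, 37C, 0% CO2, after 5 h pre-incubation. qHTS agonist mode.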

Assay [9] shares this target. Description: qHTS assay to identify small molecule agonists of the androgen receptor (AR) signaling pathway (AID 743036; active = well fitted activation curve with a large enough effect in the signal ratio in the repeat runs, with a control signal flat, not every such curve was filed as active; the % refers to the signal ratio). A digest of the protocol:
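AR-bla HEK293 cells, 2,000/well; 4 h preincubation 37C/5% CO2; compound (DMSO) 16 h at 37C; LiveBLAzer B/G FRET substrate 2 h RT; fluorescence intensity read-out.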

For assay [10] the target is unchanged. Description: qHTS assay to identify small molecule antagonists of the androgen receptor (AR) signaling pathway using the MDA cell line (AID 743042; also: nearly all actives have a fitted effect of over 55% in size). In short, it runs like this:
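MDA-kb2 breast carcinoma cells carrying MMTV-luciferase (AR/GR responsive) were co-treated with compounds and the agonist R1881 for 16 h at 37C. Inhibition read as ONE-Glo luminescence; CellTiter-Fluor fluorescence measured in parallel for cytotoxicity.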

Structures are written as SMILES. Inconclusive results are not listed. The source made the active and inactive calls. Unless noted, calls follow the shape of the dose curve; as a rule, active = well fitted curve in the direction sought with a large enough effect in the repeat runs; inconclusive = weak or mixed curves; inactive = no such curve, though single readings can be large; an effect the other way counts as inactive or inconclusive.

Androgen receptor (Homo sapiens), sequence (P10275 whole entry, looked up): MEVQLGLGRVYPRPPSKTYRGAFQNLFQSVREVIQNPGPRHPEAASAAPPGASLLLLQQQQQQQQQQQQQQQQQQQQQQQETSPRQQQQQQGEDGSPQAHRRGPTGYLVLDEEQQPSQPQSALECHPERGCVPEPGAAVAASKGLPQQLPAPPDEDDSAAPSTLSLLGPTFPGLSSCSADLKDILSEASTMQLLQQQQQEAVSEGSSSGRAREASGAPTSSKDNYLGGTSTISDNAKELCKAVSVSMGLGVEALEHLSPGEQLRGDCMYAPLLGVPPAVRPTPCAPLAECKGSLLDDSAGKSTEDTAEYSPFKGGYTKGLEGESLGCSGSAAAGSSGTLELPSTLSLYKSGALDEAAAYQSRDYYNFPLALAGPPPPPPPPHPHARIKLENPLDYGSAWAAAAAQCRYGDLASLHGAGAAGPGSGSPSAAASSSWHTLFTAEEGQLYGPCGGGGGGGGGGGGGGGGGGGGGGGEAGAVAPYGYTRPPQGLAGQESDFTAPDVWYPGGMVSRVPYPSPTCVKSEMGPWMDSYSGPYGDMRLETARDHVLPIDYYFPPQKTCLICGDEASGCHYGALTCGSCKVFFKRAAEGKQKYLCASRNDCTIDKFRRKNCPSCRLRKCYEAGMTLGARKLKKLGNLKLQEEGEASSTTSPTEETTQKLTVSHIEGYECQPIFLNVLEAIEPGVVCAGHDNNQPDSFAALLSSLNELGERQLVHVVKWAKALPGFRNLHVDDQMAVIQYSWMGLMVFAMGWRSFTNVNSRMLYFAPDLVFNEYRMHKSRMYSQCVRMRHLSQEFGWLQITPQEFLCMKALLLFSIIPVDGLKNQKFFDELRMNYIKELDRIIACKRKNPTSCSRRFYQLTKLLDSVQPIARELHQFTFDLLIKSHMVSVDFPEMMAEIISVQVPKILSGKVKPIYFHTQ

For `OC[C@H]1O[C@@H](n2cnc3c(=S)nc[nH]c32)[C@H](O)[C@@H]1O`, the Potency entry in [1] and in assay [3] was “inactive” throughout. Besides, in [2], the Potency was 13.3 µM (active).

Take `Oc1cccc(O)c1O`: the Potency result in assay [1], in assay [4] and in assay [3] was “inactive” throughout. For the same molecule, the Potency in [2] is 26.6 µM (active).

With `Cc1ccccc1N=C(N)Nc1ccccc1C`, the Potency result in assay [1], in assay [4], in assay [3] and in [5] was “inactive” throughout.

`O=C(CCCN1CC=C(n2c(=O)[nH]c3ccccc32)CC1)c1ccc(F)cc1`: the Potency result in [1], in [4] and in [3] was “inactive” throughout. Besides, in assay [2], the Potency is 29.8 µM (active).

With `CC(C)Nc1cccnc1N1CCN(C(=O)c2cc3cc(NS(C)(=O)=O)ccc3[nH]2)CC1`, the Potency result in [1], in assay [4], in assay [3] and in assay [5] was “inactive” each time.

Turning to `N#[N+]c1ccc2c(S(=O)(=O)[O-])cccc2c1O`, the Potency entry in assay [1], in [6], in [7], in [4], in assay [3] and in assay [5] was “inactive” in each case.

Turning to `Clc1cc(Cl)nc(Cl)n1`, the Potency entry in [1], in assay [6], in assay [7], in [4], in [3] and in [5] was “inactive” each time.

Consider `CCOc1cccc(-n2cc(C(=O)N3CCN(c4cc(C(=O)O)c5ccccc5c4)CC3)nc2-c2ccc(C)cc2)c1`, for which the Potency result in [1] and in [4] was “inactive” throughout. Moreover, in assay [8], the molecule was classed as inactive.

Regarding `Cc1ccc(C(C)(C)O)cc1`, the Potency result in [1], in assay [6], in assay [7], in [4], in [3] and in [5] was “inactive” in each case.

As for `O=Cc1c2ccccc2c(Cl)c2ccccc12`, the Potency entry in [1], in [6], in [7], in [4], in [3] and in assay [5] was “inactive” in each case.

Turning to `CC(C)=CCC/C(C)=C/CC/C(C)=C/CCC(=O)OC/C=C(\C)CCC=C(C)C`, the Potency result in assay [1], in assay [6], in [4], in [3] and in assay [5] was “inactive” throughout.

On to `CC(CN(C)C)C(C)(O)Cc1ccc(Cl)cc1` (centres undefined), for which the Potency entry in assay [1], in [2], in [4], in assay [3] and in [10] was “inactive” throughout. The molecule was classed as inactive in [9] and in assay [8].

`O=C1CCCCCCCCCCOCCCCO1`: the Potency result in assay [1], in assay [2], in assay [3] and in assay [5] was “inactive” throughout.

Turning to `C[C@@H]1CN(CCCn2c3ccccc3c3ccccc32)C[C@H](C)N1`, the Potency result in [1] is “inactive”. Moreover, the Potency in [2] was 9.44 µM (active); in [7] it was 9.44 µM (active); in [5], 10.6 µM (active).

Consider `CC(=O)Nc1ccc(C)cc1C`, for which the Potency entry in [1], in assay [6], in assay [7], in [4], in [3] and in [5] was “inactive” throughout.

As to `Brc1cc2ccccc2c2ccccc12`, the Potency entry in assay [1], in assay [4], in assay [3] and in assay [5] was “inactive” in each case.

As for `CN1C(=O)c2ccccc2C1=O`, the Potency entry in [1] and in assay [3] was “inactive” in each case. The Potency in [7] is 61.1 µM (active).

Regarding `c1ccc2c(c1)CCc1ccccc1N2`, the Potency entry in assay [1], in assay [2] and in [5] was “inactive” throughout.

On to `CCC(C)COC(=O)CC(C)C` (centres undefined), for which the Potency result in [1], in assay [3] and in assay [5] was “inactive” throughout. For the same molecule, the values for the Potency in [2] and in assay [7] were 68.6 µM (active) and 61.1 µM (active), respectively.

For the molecule `O=[N+]([O-])c1ccc(O/N=C/c2cc(Br)c(O)c(Br)c2)c([N+](=O)[O-])c1`, the Potency result in [1], in [2], in [7] and in [3] was “inactive” in each case. Moreover, in [5], the Potency was 10.8 µM (active).

Regarding `N#CCc1ccc(Cl)cc1Cl`, the Potency result in assay [1], in [6], in assay [7], in [4], in assay [3] and in [5] was “inactive” in each case.

On to `C=C(C)CCCC(C)CCO` (centres undefined), for which the Potency result in [1], in assay [4], in assay [3] and in assay [5] was “inactive” throughout. The Potency in assay [7] is 54.5 µM (active).

On to `Cc1cc2c(OCC(CNC(C)(C)C)OC(=O)c3ccccc3)cccc2[nH]1` (centres undefined), for which the Potency result in assay [1], in [4] and in assay [3] was “inactive” each time. The Potency in [5] is 11.9 µM (active).

`C[C@H]1c2cccc(O)c2C(O)=C2C(=O)[C@]3(O)C(O)=C(C(N)=O)C(=O)[C@@H](N(C)C)[C@@H]3[C@@H](O)[C@@H]21`: the Potency entry in assay [1], in [4], in [3] and in [10] was “inactive” throughout. Further, in [8], the molecule was called inactive.

Take `CCC1(CO)COCOC1`: the Potency entry in [1], in assay [4], in [3] and in assay [5] was “inactive” in each case.

On to `O=C(OCC(O)CO)c1ccccc1Nc1ccnc2cc(Cl)ccc12` (centres undefined), for which the Potency entry in assay [1], in assay [6], in assay [4], in [3], in assay [10] and in assay [5] was “inactive” in each case. The molecule was classed as inactive in assay [9] and in [8].

For the molecule `CCCCC(CC)COP(=O)(O)O` (centres undefined), the Potency entry in [1], in assay [7], in [4], in [3] and in [5] was “inactive” each time.

As for `Oc1c(I)cc(I)c2cccnc12`, the Potency result in assay [1], in [4], in assay [3] and in assay [5] was “inactive” each time. Further, the Potency in assay [7] is 13.3 µM (active).

The record behind these values is PubChem BioAssay (Tox21).
